Only some compounds are listed: those with a hit (about 2.4% of all), similar ones and a draw of the others.
JNK3 inh = blocks human JNK3 kinase activity; P53779; purified JNK3 kinase activity, HTS; inhibition, % at 8 µM; hit rate 0.61% among 60,000; AID 746; in the data active = inhibition above about 17%
Target sequence (P53779 whole entry, looked up): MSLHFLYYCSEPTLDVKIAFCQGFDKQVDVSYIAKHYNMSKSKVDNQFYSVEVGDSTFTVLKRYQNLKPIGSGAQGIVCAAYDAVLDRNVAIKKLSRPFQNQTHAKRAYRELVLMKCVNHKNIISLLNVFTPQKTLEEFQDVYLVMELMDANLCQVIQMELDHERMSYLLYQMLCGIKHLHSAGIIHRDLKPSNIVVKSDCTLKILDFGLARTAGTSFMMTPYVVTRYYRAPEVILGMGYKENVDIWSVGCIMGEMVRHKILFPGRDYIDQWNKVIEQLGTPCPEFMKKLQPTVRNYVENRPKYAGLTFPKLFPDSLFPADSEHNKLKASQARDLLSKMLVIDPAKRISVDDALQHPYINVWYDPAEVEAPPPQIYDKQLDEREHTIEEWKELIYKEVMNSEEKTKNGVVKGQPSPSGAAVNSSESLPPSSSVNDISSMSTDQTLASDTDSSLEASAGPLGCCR
PTK2B oligo ant = antagonists of human Pyk2 oligomerization | Q14289 | Q293 cells, Pyk2 FERM NanoBiT luminescence; hits give low values | z-score (the deposit names both 25 µM and 10 µM) | hit rate 0.83% among 99,000 | AID 1347419;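 active = Z-score of -3 or lower, scaled per plate to the spread of control and sample wells; inactive = z-score above -3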;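 also: negative z-score means lost luminescence so less FERM oligomerization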
HUVEC tox IL1B = HUVEC cytotoxicity counter-screen, IL-1B stimulated. HUVEC cell count loss, Hoechst imaging. cell count reduction, % at 2 µM. hit rate 0.41% among 94,000. AID 845;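 active = cell count reduction more than 3 SD above the screen-wide mean, cut at about 70% in these data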
IL1B NFkB inh = blocks IL-1B driven NFkB nuclear translocation in HUVEC cells | HUVEC IL-1B NFkB p65 nuclear translocation imaging | hit rate 0.43% among 94,000 | inhibition, % at 2 µM;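 active = inhibition above about 30% together with a positive call from visual inspection of the well image, limit read from the data; inconclusive = inhibition above a set limit but visual check negative; inactive = inhibition not above a set limit, visual check negative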;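 also: nuclear over cytoplasmic p65 intensity ratio measured by imaging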
NFkB transloc pot = enhances IL-1B driven NFkB nuclear translocation; HUVEC IL-1B NFkB p65 nuclear translocation imaging; activation, % at 2 µM; hit rate 0.3% among 94,000; AID 819;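 active = activation above 40%, about the mean plus 3 SD, also judged a hit on visual image review; inconclusive = activation above 40% but not a hit on visual review; inactive = activation not above 40% and no visual hit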;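 also: percent activation is computed from the nuclear over cytoplasmic p65 intensity ratio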
FAK blocker = blocks human focal adhesion kinase activity | biochemical FAK kinase activity assay | hit rate 0.84% among 97,000 | inhibition, %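 (tested at 7 µM)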 | AID 727
FAK inh conf = confirmation of human focal adhesion kinase (FAK) inhibitors | inhibition, % at 7 µM | FAK kinase biochemical inhibition assay | shares compounds with FAK blocker | hit rate 28% among 750
Hits are given with their value; 0 = inactive; ? = inconclusive; - = no result shown. Rule as the data show it, unless noted: active = inhibition above about 19%; inactive = the rest.

SMILES	JNK3 inh	PTK2B oligo ant	HUVEC tox IL1B	IL1B NFkB inh	NFkB transloc pot	FAK blocker	FAK inh conf
CC(=O)N(CCC(c1ccccc1)c1ccco1)Cc1cccs1 (centres undefined)	-	0	0	0	0	0	-
COc1ccc(O)c(C(=O)c2cnn(C(=O)c3cc(C)oc3C)c2)c1	-	0	-	-	-	-	-
O=C(N/N=C/c1cccs1)c1cc(-c2ccc3ccccc3c2)n[nH]1	-	0	0	0	0	20	0
CCOc1cc(CNc2ccc(O)cc2)ccc1OCc1ccc(Cl)cc1Cl	-	0	0	0	0	32	0
O=C(NCc1ccc2c(c1)OCO2)C1CCCN1C(=O)Nc1cccc(Cl)c1 (centres undefined)	0	0	0	0	0	0	-
Cc1oc(-c2ccccc2F)nc1CS(=O)(=O)CC(=O)NCc1ccco1	0	-	0	0	0	27	0
COc1ccc(Cc2nc3ccc(S(=O)(=O)N4CCOCC4)cc3[nH]2)cc1	-	0	0	0	0	95	0
CCCCN(C)CCCNC(=O)CCn1nc(-c2ccccc2)ccc1=O	0	-	0	0	0	0	-
COc1ccc(-n2nc(C(=O)NCC(=O)Nc3ccccn3)c3ccccc3c2=O)cc1Cl	-	0	0	0	0	23	45
Cc1n[nH]c(C)c1N=Nc1cc(Cl)ccc1Cl	-	0	0	0	0	41	21
COc1ccc(Cc2nc3ccc(S(=O)(=O)N4CCOCC4)cc3[nH]2)cc1OC	-	0	0	0	0	0	-
O=C(OCc1c(F)cccc1Cl)c1cnccn1	0	0	0	0	0	0	-
COCCOC(=O)c1c(C)oc2ccc(NS(=O)(=O)c3ccccc3)cc12	0	0	0	0	0	0	-
Cc1nn(Cc2ccc(C(=O)Nc3nccs3)cc2)c(C)c1Cl	0	0	0	0	0	22	0
O=C(OCC(=O)N1CCCCCC1)c1cccs1	0	0	0	0	0	0	-
O=C(COc1ccc(Cl)cc1Cl)Nc1ccc2nc3n(c(=O)c2c1)CCCC3	0	0	0	0	0	0	-
CCn1c(=O)c2c(cnn2C)c2ccccc21	0	0	0	0	0	32	0
COc1ccc2sc3ccccc3c(=O)c2c1	-	0	-	-	-	29	0
Cc1nc2ccc(Cl)cc2nc(C)/c1=N\O	0	0	0	0	0	0	-
CCCCOc1ccc(C(=O)NCCCC(=O)N2CCCCC2)cc1	0	0	0	0	0	0	-
C=CCSc1nnc(-c2cc3c(s2)-c2ccccc2CC3)o1	-	0	0	0	0	0	-
CCOC(=O)N1CCC2(CC1)C(C#N)=C(N)Oc1n[nH]c(CSc3ccc(C)cc3)c12	0	0	0	0	0	22	0
CCc1ccc(CNc2ccc(O)cc2)cc1	0	0	0	0	0	56	0
O=C(Nc1ccccc1Cl)ON=C1c2ccccc2-c2ccccc21	-	0	0	0	0	35	0
Cc1ccccc1Cn1c2ccccc2c2cn[nH]c(=O)c21	0	0	0	0	0	20	0
SMILES	JNK3 inh	PTK2B oligo ant	HUVEC tox IL1B	IL1B NFkB inh	NFkB transloc pot	FAK blocker	FAK inh conf
Cn1nc(-c2ccc(Cl)cc2)nc2c(=O)n(C)c(=O)nc1-2	-	-	0	0	0	69	67
CCOCCCNS(=O)(=O)c1ccc(OC)c(Cl)c1Cl	-	0	0	0	0	0	-
O=C1NC(Nc2ccccn2)(C(F)(F)F)C(=O)N1c1ccc(F)cc1 (centres undefined)	0	0	0	0	0	0	-
C=C(C)COc1ccc(-c2[nH]ncc2Oc2ccccc2OC)c(O)c1	0	-3.6	0	0	0	0	-
O=C1CCCN1CCCNc1ccc(S(=O)(=O)N2CCCCC2)cn1	0	0	0	0	0	0	-
COc1ccc(C(O)Cc2nc3ccccc3n2C)cc1OC (centres undefined)	0	0	0	0	0	0	-
Cc1ccc(NC2=C(N3CCOCC3)C(=O)c3ccccc3C2=O)cc1	-	0	0	0	0	43	0
COc1ccc(/C=N/NC(=O)CCCOc2ccc(Cl)cc2Cl)cc1[N+](=O)[O-]	-	0	0	0	0	23	0
O=C(CCN1C(=O)COc2ccccc21)NCCCN1CCc2ccccc2C1	-	0	0	0	0	0	-
NS(=O)(=O)c1ccc(NS(=O)(=O)c2ccc(NC(=O)c3ccc(-c4ccccc4)cc3)cc2)cc1	-	0	0	0	0	30	0
N#Cc1cccc(NC(=O)c2ccccc2C(=O)O)c1	0	0	0	0	0	22	0
O=C(NNC(=O)c1cc2cc3ccccc3nc2s1)c1cccc(Cl)c1	-	0	0	0	0	30	0
C=CCOc1ccc(C2c3c(oc4ccccc4c3=O)C(=O)N2c2ccccn2)cc1OCC (centres undefined)	0	-	-	-	-	-	-
COC(=O)c1c(C)oc2ccc(NS(=O)(=O)c3cccs3)cc12	-	0	0	0	0	24	0
O=C(c1cccc(S(=O)(=O)N2CCCC2)c1)N1CCN(c2ccccc2F)CC1	0	0	0	0	0	35	0
O=c1cc(CSc2nnc(-c3cccs3)n2Cc2ccccc2)nc2sc3ccccc3n12	0	0	0	0	0	31	0
Cc1cccc(NC(=O)C2=C(O)c3ccccc3N(C)S2(=O)=O)c1	-	0	-	-	-	0	-
Cn1c(Cn2nnc3ccccc32)nnc1SCC(N)=O	0	0	0	0	0	0	-
Cc1ccccc1NC(=O)CN1C(=O)S/C(=C\c2cccn2-c2cccc(C(=O)O)c2)C1=O	-	0	0	0	0	0	-
CSc1nc(SCC(=O)NC(c2ccccc2)c2ccccc2)c2c3c(sc2n1)CN(C)CC3	-	0	-	-	-	24	0
Cc1cccc(Nc2nc(-c3ccc4c(c3)OCCO4)cs2)c1	-	0	0	0	0	0	-
CCCN(CCC)C(=O)c1ccc2c(c1)N(Cc1ccccc1)C(=O)CS2=O (centres undefined)	0	-	-	-	-	-	-
CC(=O)CSc1nc(C(F)(F)F)cc(=O)n1-c1ccccc1	-	0	-	-	-	56	0
O=C(N1CCOCC1)N1CCC(n2nnc3ccccc32)CC1	0	0	-	-	-	-	-
CC1CCc2c(sc3nn[nH]c(=O)c23)C1 (centres undefined)	-	0	0	0	0	26	0
SMILES	JNK3 inh	PTK2B oligo ant	HUVEC tox IL1B	IL1B NFkB inh	NFkB transloc pot	FAK blocker	FAK inh conf
Cn1c(=O)c(C(=S)NC(=O)C2CC2)c(N)n(Cc2ccccc2)c1=O	0	-	0	0	0	0	-
Cc1ccc(SCc2ccc(C(=O)NCc3ccncc3)cc2)cc1	-	0	0	0	0	43	0
CNc1oc(Cc2ccccc2)nc1S(=O)(=O)c1ccc(Cl)cc1	0	0	0	0	0	0	-
CCN1CCCC1CNC(=O)c1c(O)c2c([nH]c1=O)CCCC2 (centres undefined)	0	0	0	0	0	0	-
CC(=O)c1cnc2nc(C(F)(F)F)nn2c1C	0	0	0	0	0	0	-
Cc1ccc(C)c(NC(=O)CC(NCCCN2CCOCC2)C(=O)O)c1 (centres undefined)	0	-	0	0	0	0	-
Cc1ccccc1C(=O)Nc1cccc(C#N)c1	-	0	0	0	0	0	-
COc1ccccc1-c1cc(N)n[nH]1	0	0	0	0	0	25	0
Cc1cccc(NC(=O)C2CCN(S(=O)(=O)c3cccc4nsnc34)CC2)n1	0	0	0	0	0	0	-
Cc1ccc(C(=O)N/N=C/c2ccc([N+](=O)[O-])s2)cc1	-	0	0	0	0	50	0
C/C=C/c1ccc(OCCn2cncn2)c(OC)c1	0	0	0	0	0	0	-
CCC(C)n1cnc2c(c1=O)c1nc3ccccc3nc1n2-c1ccc2c(c1)OCCO2 (centres undefined)	0	0	0	0	0	21	0

Screening data (PubChem BioAssay)
